Laboratory results as given in PubChem BioAssay (NCI).
Several values for one entry are separate records, joined by “and”; a condition that tells them apart may be missing. Equal values may be shown once. About 83,000 compounds went through this panel and 20% of them were active in at least one assay; those are over-represented in the sample as a whole.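 Growth was measured after 48 h exposure to one concentration of compound in 96-well plates. Values under 10 count as active.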 Activity calls are given as the source filed them.

test system: HL-60(TB) leukemia; experiment: NCI-60 one-dose screen, 48 h (100 = growth as untreated, 0 = no growth, -100 = all killed); details: 10 µM unless noted

Row | Compound | growth
1 | C=CCN(/C=C/CN(CC=C)CC=C)CC=C | 102% (inactive)
2 | COc1ccc2c(c1)CCCC21C(=O)Nc2ccccc21 (stereo not given) | 88% (inactive)
3 | CC(C)(C(=O)c1cccnc1)c1cccnc1 | 99.5% (inactive) and 126% (inactive)
4 | COc1ccc(/C=C/C(=C/c2c(O)[nH]c3cc(Br)ccc23)N=O)cc1 | 119% (inactive)
5 | C[C@H]1[C@H](C)CC[C@]2(CO)CC[C@]3(C)C(=CC[C@@H]4[C@@]5(C)CCCNC(C)(C)[C@@H]5CC[C@]43C)[C@H]12 | -55% (active)
6 | CCN(CC)CCCNc1ccnc2cc3ccccc3cc12 | 83.7% (inactive)
7 | CNC(=O)c1cccc(-c2ccc3c(N4CCOC[C@@H]4C)nc(N4CCOC[C@@H]4C)nc3n2)c1 | 28.2% (inactive) and 7.66% (active)
8 | COC(=O)/C=C/c1cc(OC)c2c(c1)[C@@H](C(=O)OC)[C@H](c1ccc(OC)c(OC)c1)O2 | -13.3% (active)
9 | COc1ccccc1C(C[N+](=O)[O-])c1c(-c2ccccc2)[nH]c2cc(C)ccc12 (stereo not given) | 58.9% (inactive)
10 | Cc1nnc(-n2c(O)cc(=O)n(-c3ccccc3)c2=S)nc1/C=C/c1ccc(N(C)C)cc1 | 7.92% (active)
11 | COc1cc(-c2nc3occn3c2-c2ccnc(NCCNS(=O)(=O)c3ccc(Cl)cc3)n2)ccc1F | 100% (inactive)
12 | CCCCCCCCCCCCCCCCCCOc1ccccc1CC(=O)NCC[N+]1(C)CCCC1 | 39.7% (inactive)
13 | CCN(CC)Cc1cc2[nH]c3c4ccc(Cl)cc4ncc3c2cc1OC | -72.1% (active) and 94.6% (inactive)
14 | O=C1C=CC2(NN=C(c3ccccc3)N2c2ccccc2)c2cccc(O)c21 (stereo not given) | 29.8% (inactive)
15 | C(=C\c1nc2ccccc2s1)/c1ccc(N2CCOCC2)s1 | 24% (inactive)
16 | O=C(/C=C/c1ccccc1)c1cccc(O)c1 | 72.1% (inactive)
17 | CCN1CCN(C(=O)[C@]23CCC(C)(C)C[C@@H]2C2=CC[C@@H]4[C@@]5(C)CCC(=O)C(C)(C)[C@@H]5CC[C@@]4(C)[C@]2(C)CC3)CC1 | -35.8% (active)
18 | O=C(CO)C(O)C(O)C(O)C(O)CO (stereo not given) | 101% (inactive) and 102% (inactive)
19 | COc1cc2c(cc1OC)C(C(CCCCCC(CCC(C)C)C1NCCc3cc(OC)c(OC)cc31)CCC(C)C)NCC2 (stereo not given) | -12.4% (active)
20 | CC1(C)CCCN1CCCN1c2ccccc2Sc2ccc(Cl)cc21 | 46% (inactive)

Row | Compound | growth
21 | C/C(=N/NC(N)=S)c1ccc(C)cc1 | 92% (inactive)
22 | CCC(C)NC(=O)c1ccccc1C (stereo not given) | 111% (inactive)
23 | O=C(c1ccccc1)C(CN1CCOCC1)c1ccccc1 (stereo not given) | 12.2% (inactive)
24 | CCN(CC)CCOc1ccc(NC(=O)C(C(C)C)N2C(=O)/C(=C/c3ccc(Br)cc3)SC2=S)cc1 (stereo not given) | 27.6% (inactive)
25 | CC(Oc1ccc(C(=O)NS(=O)(=O)C(C)(C)C)cc1C(F)(F)F)c1ccc(Oc2ccccc2)cn1 (stereo not given) | 72.2% (inactive)
26 | COc1ccc(-c2nc3ncccn3c2-c2nnc(-c3ccc(F)cc3)o2)cc1 | 91.1% (inactive)
27 | N=C(N)N1CCc2ccccc2C1 | 93.6% (inactive) and 109% (inactive)
28 | COc1cc(-c2csc(NC(=O)Nc3ccc(Cl)cc3)n2)cc(OC)c1OC | 2.62% (active)
29 | OCCN1CCN(CCO)CC1 | 108% (inactive) and 102% (inactive) and 96.2% (inactive)
30 | COc1ccc(C(=O)N2NC(=O)/C(=C/c3ccc(F)cc3)N=C2c2ccccc2)cc1 | 3.84% (active)
31 | O=C1N[C@H]2[C@H](CS[C@H]2CCCCC(=O)N(CCP(c2ccccc2)c2ccccc2)CCP(c2ccccc2)c2ccccc2)N1 | 72.8% (inactive)
32 | C#Cc1cccc(Nc2ncnc3cc(OC)c(OCCCCCCC(=O)NO)cc23)c1 | 2.38% (active)
33 | COc1cc(OCc2cccc(Br)c2C)cc(OC)c1C=O | 92.6% (inactive)
34 | COC(=O)[C@]12CC[C@@H](C)[C@H](C)[C@@H]1C1=CC[C@@H]3[C@@]4(C)C(C=O)=C[C@@](C)(COC(C)=O)[C@@H]4[C@H](O)C[C@@]3(C)[C@]1(C)CC2 | -24.7% (active)
35 | COc1ccc(C2CC(c3cccc(OC)c3)=NN2C(=O)c2cc(OC)c(OC)c(OC)c2)cc1 (stereo not given) | -44.1% (active)
36 | Clc1ccc(-n2cnc3c(Cl)ncnc32)cc1Cl | 45.7% (inactive)
37 | COc1cc(C2CC(C3C(=O)N(C)C(=O)N(C)C3=O)=NN2c2cc(Cl)cc(Cl)c2)cc(OC)c1OC (stereo not given) | 98.6% (inactive)
38 | COC(=O)[C@H](Cc1ccccc1)NC(=O)[C@@H](OC)[C@@H]1Cc2cc3cc(OC4CC(OC5CC(O)C(O)C(C)O5)C(O)C(C)O4)c(C)c(O)c3c(O)c2C(=O)[C@H]1OC1CC(OC2CC(OC3CC(C)(O)C(O)C(C)O3)C(O)C(C)O2)C(O)C(C)O1 (stereo not given in full) | -9.07% (active)
39 | CCCCCCCCCCCCCCCCNC(=S)N/N=C/c1ccc(O)cc1O | 49.9% (inactive)
40 | O=C(Nc1ccc(-n2ccc3c(NC(=O)c4ccccc4)nccc32)cc1)c1ccc(N2CCOCC2)c(C(F)(F)F)c1 | 24.8% (inactive)
